From ChEMBL document CHEMBL1961873, “Compounds: GSK PKIS; Assays: Nanosyn kinase panel” (2012) come the findings set out here.

For assay [1], the target named is Platelet-derived growth factor receptor beta (Homo sapiens) (UniProt P09619). The settings on record: at 1 µM.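 Also: each value is a mean percent inhibition.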
In assay [2] the target is Tyrosine-protein kinase FRK (Homo sapiens) (UniProt P42685). The settings on record: at 0.1 µM.
For assay [3] the target is unchanged. The settings on record: at 1 µM.
Assay [4] addresses Protein-tyrosine kinase 2-beta (Homo sapiens) (UniProt Q14289). The settings on record: at 0.1 µM.
The target is the same in assay [5]. The settings on record: at 1 µM.
Assay [6] deals with Proto-oncogene tyrosine-protein kinase receptor Ret (Homo sapiens) (UniProt P07949). The settings on record: at 0.1 µM.
Proto-oncogene tyrosine-protein kinase receptor Ret (Homo sapiens), sequence (P07949 whole entry): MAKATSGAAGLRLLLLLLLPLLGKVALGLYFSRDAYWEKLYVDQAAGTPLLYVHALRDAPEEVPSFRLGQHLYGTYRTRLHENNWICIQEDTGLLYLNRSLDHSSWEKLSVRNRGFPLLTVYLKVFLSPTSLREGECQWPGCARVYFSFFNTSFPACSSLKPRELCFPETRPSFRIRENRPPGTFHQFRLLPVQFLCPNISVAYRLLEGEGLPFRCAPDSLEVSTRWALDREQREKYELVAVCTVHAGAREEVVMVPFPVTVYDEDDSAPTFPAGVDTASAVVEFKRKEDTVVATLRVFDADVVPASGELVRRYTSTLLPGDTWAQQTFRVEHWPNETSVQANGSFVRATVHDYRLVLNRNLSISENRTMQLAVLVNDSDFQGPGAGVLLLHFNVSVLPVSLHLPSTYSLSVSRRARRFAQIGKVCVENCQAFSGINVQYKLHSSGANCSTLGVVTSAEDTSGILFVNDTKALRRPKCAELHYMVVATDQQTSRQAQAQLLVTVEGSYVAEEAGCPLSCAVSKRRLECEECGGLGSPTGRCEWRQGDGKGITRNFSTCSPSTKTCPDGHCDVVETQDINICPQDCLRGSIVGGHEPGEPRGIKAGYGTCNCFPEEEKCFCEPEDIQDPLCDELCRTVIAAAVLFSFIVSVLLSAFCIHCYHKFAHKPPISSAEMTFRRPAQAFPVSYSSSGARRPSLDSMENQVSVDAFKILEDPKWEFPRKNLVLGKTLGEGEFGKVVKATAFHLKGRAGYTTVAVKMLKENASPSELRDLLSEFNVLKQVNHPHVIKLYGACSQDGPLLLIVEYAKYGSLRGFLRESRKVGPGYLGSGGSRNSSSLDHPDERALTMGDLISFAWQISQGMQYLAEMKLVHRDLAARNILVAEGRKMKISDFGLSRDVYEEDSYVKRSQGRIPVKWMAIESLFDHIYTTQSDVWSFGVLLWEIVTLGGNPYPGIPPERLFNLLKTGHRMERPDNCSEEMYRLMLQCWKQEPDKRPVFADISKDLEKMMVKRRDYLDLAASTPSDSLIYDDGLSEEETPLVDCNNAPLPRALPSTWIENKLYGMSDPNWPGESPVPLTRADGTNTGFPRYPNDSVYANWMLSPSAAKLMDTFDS
For assay [7] the target is unchanged. The settings on record: at 1 µM.
The subject of assay [8] is Proto-oncogene tyrosine-protein kinase receptor Ret (Homo sapiens), P07949 [V804L]. The settings on record: at 0.1 µM.
The test system is the same in assay [9]. The settings on record: at 1 µM.
Assay [10] concerns Proto-oncogene tyrosine-protein kinase receptor Ret (Homo sapiens), P07949 [Y791F]. The settings on record: at 0.1 µM.
Proto-oncogene tyrosine-protein kinase receptor Ret (Homo sapiens), P07949 [Y791F], sequence (P07949 whole entry Y791F): as the sequence (P07949 whole entry) above, with Y791F counted along it
The test system is the same in assay [11]. The settings on record: at 1 µM.
In assay [12] the target is Macrophage-stimulating protein receptor (Homo sapiens) (UniProt Q04912). The settings on record: at 0.1 µM.
Macrophage-stimulating protein receptor (Homo sapiens), sequence (Q04912 25-304 limits assumed): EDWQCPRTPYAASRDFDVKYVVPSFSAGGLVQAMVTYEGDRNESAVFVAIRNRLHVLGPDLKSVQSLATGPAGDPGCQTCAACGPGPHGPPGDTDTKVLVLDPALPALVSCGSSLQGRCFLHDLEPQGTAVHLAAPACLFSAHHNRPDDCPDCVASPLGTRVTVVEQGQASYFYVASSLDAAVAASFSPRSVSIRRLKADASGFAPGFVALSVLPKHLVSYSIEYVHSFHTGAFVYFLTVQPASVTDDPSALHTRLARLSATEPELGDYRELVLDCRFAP
Macrophage-stimulating protein receptor (Homo sapiens), sequence (Q04912 310-1400 limits assumed): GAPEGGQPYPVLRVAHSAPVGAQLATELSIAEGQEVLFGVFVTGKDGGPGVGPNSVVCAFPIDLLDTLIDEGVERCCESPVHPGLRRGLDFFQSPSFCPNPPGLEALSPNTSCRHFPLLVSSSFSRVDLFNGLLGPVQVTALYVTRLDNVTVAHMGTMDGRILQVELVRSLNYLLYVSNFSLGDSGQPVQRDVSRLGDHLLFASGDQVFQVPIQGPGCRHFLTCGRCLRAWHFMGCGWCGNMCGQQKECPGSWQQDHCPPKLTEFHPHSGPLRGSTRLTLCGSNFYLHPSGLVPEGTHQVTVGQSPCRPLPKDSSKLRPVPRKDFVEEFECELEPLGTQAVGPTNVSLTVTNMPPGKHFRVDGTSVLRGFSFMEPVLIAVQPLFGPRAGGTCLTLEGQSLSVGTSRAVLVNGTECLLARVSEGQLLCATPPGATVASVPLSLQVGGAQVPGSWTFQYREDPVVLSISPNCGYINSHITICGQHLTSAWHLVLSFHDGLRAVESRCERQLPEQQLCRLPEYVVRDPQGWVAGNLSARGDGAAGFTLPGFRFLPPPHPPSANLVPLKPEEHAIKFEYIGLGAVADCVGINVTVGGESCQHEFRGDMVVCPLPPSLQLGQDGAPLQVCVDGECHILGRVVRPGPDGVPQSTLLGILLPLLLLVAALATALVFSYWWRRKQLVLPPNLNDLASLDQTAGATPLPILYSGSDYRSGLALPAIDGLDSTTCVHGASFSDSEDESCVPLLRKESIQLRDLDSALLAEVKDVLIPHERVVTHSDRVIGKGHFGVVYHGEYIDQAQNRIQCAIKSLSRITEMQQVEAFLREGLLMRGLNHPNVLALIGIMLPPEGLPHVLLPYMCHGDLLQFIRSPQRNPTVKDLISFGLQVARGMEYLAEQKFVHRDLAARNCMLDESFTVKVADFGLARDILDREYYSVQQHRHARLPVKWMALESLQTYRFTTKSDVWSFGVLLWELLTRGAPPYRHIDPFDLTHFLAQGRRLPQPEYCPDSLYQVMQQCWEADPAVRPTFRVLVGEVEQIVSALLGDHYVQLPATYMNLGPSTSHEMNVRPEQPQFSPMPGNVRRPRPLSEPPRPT
Assay [13] shares this target. The settings on record: at 1 µM.
Assay [14] addresses Proto-oncogene tyrosine-protein kinase ROS (Homo sapiens) (UniProt P08922). The settings on record: at 0.1 µM.
Assay [15] shares this target. The settings on record: at 1 µM.
Assay [16] addresses Proto-oncogene tyrosine-protein kinase Src (Homo sapiens) (UniProt P12931). The settings on record: at 0.1 µM.
Assay [17] has the same target. The settings on record: at 1 µM.
The target of assay [18] is Tyrosine-protein kinase Srms (Homo sapiens) (UniProt Q9H3Y6). The settings on record: at 0.1 µM.
The target is the same in assay [19]. The settings on record: at 1 µM.
The target in assay [20] is Tyrosine-protein kinase SYK (Homo sapiens) (UniProt P43405). The settings on record: at 0.1 µM.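 Also: reported percentages are mean inhibition values for SYK.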

SMILES strings stand for the structures.

Proto-oncogene tyrosine-protein kinase receptor Ret (Homo sapiens), P07949 [V804L], sequence (P07949 whole entry V804L): as the sequence (P07949 whole entry) above, with V804L counted along it
Proto-oncogene tyrosine-protein kinase ROS (Homo sapiens), sequence (P08922 whole entry): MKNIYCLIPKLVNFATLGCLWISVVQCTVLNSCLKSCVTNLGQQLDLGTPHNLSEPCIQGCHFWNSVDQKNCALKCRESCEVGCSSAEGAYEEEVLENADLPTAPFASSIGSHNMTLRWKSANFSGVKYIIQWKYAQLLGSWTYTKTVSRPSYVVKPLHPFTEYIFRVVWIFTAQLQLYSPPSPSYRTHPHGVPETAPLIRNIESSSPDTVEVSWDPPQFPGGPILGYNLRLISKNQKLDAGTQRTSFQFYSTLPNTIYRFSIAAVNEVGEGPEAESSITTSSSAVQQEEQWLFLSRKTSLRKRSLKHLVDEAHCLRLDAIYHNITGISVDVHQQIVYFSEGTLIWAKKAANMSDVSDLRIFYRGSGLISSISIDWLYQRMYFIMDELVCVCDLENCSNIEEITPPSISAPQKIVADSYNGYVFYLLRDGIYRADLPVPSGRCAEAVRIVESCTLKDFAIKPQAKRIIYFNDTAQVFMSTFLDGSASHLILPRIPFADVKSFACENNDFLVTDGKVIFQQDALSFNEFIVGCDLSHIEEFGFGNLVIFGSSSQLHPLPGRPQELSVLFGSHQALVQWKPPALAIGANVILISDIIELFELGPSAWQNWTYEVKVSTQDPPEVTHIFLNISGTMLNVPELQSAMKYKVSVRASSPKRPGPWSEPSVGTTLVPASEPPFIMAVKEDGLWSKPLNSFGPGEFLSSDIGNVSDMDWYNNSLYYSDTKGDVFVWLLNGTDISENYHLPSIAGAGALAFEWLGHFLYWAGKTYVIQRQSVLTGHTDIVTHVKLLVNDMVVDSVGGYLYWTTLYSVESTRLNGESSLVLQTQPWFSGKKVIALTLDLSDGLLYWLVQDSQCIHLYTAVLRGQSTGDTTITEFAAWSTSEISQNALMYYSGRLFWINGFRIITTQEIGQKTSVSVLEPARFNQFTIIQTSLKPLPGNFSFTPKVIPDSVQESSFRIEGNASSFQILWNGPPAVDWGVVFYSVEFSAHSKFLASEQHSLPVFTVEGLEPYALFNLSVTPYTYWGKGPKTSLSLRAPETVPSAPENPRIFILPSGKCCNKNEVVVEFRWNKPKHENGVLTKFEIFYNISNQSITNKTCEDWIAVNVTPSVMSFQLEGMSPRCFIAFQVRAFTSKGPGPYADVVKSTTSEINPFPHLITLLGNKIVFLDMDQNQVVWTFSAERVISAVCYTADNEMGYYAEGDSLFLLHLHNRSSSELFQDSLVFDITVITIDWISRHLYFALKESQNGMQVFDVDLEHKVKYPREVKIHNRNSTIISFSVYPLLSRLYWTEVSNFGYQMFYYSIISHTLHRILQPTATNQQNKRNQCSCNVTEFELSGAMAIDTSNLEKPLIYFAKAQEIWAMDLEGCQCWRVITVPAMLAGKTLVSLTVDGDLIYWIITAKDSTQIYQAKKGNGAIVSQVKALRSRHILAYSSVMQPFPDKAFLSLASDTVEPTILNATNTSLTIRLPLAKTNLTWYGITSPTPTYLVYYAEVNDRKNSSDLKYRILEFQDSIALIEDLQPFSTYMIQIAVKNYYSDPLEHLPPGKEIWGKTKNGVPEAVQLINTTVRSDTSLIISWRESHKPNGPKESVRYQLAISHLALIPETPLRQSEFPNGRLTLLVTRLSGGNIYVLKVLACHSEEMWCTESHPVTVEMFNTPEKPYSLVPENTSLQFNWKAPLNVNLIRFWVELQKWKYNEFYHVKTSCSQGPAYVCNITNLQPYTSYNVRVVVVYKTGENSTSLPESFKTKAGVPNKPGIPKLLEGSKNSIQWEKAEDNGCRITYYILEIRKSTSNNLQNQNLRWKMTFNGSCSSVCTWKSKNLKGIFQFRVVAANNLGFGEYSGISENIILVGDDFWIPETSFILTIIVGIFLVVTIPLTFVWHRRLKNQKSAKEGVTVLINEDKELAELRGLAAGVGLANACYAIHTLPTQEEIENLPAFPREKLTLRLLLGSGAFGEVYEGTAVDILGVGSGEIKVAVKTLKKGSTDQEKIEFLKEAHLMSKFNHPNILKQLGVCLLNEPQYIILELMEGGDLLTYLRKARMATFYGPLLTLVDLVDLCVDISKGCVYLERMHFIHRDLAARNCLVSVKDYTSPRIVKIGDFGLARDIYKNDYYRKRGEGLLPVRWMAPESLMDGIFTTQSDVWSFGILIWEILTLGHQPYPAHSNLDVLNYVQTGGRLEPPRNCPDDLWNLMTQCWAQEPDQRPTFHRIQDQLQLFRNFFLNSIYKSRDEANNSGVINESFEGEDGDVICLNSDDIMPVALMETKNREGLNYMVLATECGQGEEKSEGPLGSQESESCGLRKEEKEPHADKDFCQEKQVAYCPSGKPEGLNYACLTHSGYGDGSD

For orientation: inhibition means the change of the read-out against control, counted positive when it falls. On to `CCCN1CCC(c2ccc(Nc3nc(Nc4cc(F)ccc4C(N)=O)c4cc[nH]c4n3)c(OC)c2)CC1`, for which the inhibition stood at 54.5% in [1]; 4.23% in assay [2]; 19.3% in assay [3]; 94.9% in assay [4]; 96.8% in [5]; 9.07% in [6]. Besides, the inhibition in assay [7] was found to be 28.1%; in [8] it was 9.84%; in assay [9], 51.4%; in assay [10], 10%; in assay [11], 35.8%; in [12], 8.19%. For the same compound, the inhibition is 8.86% in assay [13]; 60.7% in assay [14]; 81.3% in [15]; -0.59% in assay [16]; 15.3% in [17]; 1.02% in [18]. For the same compound, the inhibition in assay [19] is 14.8%; in assay [20], -9.2%.

Regarding `CCN(CC)S(=O)(=O)c1ccc(OC)c(Nc2ncc(-c3ccccc3)o2)c1`, the inhibition in [1] was 63.8%; in assay [2] it was 1.39%; in [3], 9.88%; in assay [4], -0.93%; in [5], 16.5%; in assay [6], 9.2%. Also, the inhibition worked out at 36.2% in [7]; 3.84% in assay [8]; 21.3% in assay [9]; 5.14% in assay [10]; 35.7% in [11]; 4% in [12]. Also, the inhibition in [13] is -1.9%; in [14], 1.91%; in [15] it was 19%; in assay [16], 9.87%; in assay [17], 56.4%; in assay [18] it was 1.97%. The inhibition in assay [19] is 3.53%; in assay [20], 0.84%.

Regarding `Nc1nc(-c2cccc(Cl)c2)c(-c2ccc3ncccc3n2)s1`, the inhibition in assay [1] is 15%; in assay [2], 3.21%; in assay [3], 3.32%; in assay [4], 10.4%; in assay [5], 14.5%; in assay [6], 4.79%. Besides, the inhibition in assay [7] worked out at 5.99%; in assay [8] it was 8.87%; in assay [9], 14.1%; in assay [10], 3.93%; in assay [11] it was 15.2%; in assay [12] it was 4.75%. In addition, the inhibition in assay [13] was 10.5%; in assay [14] it was 6.74%; in assay [15], 11.4%; in assay [16] it was 4.18%; in assay [17], 13.6%; in [18], -1.79%. Also, the inhibition in [19] is -1.08%; in assay [20], -2.15%.

Take `CS(=O)(=O)CCNCc1ccc(-c2ccc3ncnc(Nc4ccc(OCc5ccccc5)c(C(F)(F)F)c4)c3c2)o1`: the inhibition in assay [1] came out at 2%; in assay [2], 3.35%; in assay [3] it was 2.29%; in assay [4] it was 8.29%; in [5], 7.02%; in assay [6], 5.03%. Also, the inhibition is 2.3% in assay [7]; 3.65% in assay [8]; 4.42% in [9]; 6.07% in [10]; 6.81% in assay [11]; -2.49% in assay [12]. Also, the inhibition is -4.8% in assay [13]; 3.04% in [14]; 6.52% in assay [15]; 6.38% in assay [16]; 7.74% in [17]; -2.3% in assay [18]. For the same compound, the inhibition was -1.62% in assay [19] and -2.88% in [20].

With `COc1ccc(-c2oc3ncnc(N)c3c2-c2ccc(NC(=O)Nc3cc(C(F)(F)F)ccc3F)cc2)cc1`, the inhibition in assay [1] worked out at 80.4%; in [2], 11.5%; in assay [3], 65%; in assay [4], 18.8%; in assay [5], 91%; in assay [6] it was 89%. Besides, the inhibition worked out at 93.6% in [7]; 69.5% in [8]; 87.8% in assay [9]; 74.4% in assay [10]; 94.7% in assay [11]; 4.83% in assay [12]. Moreover, the inhibition in [13] is 21.8%; in [14], 32.7%; in [15], 81.2%; in assay [16], 43.1%; in [17], 91.1%; in [18], 1.78%. For the same compound, the inhibition in assay [19] is 8.83%; in assay [20] it was -0.9%.

As to `COc1cc(/C=N/Nc2ncnc3[nH]ncc23)ccc1O`, the inhibition in assay [1] worked out at 67%; in assay [2] it was 2.72%; in [3], 3.55%; in assay [4], 11.4%; in [5] it was 29.7%; in [6], 59%. The inhibition in assay [7] was 83.4%; in assay [8], 17.8%; in [9], 68.6%; in assay [10], 56.7%; in assay [11], 80.9%; in assay [12], -1.46%. For the same compound, the inhibition in assay [13] was 17%; in assay [14], 5.97%; in assay [15] it was 27%; in assay [16], 27.9%; in [17], 83.2%; in assay [18], -0.95%. The results for the inhibition in assay [19] and in assay [20] were 6.55% and -7.54%, respectively.

Regarding `CCn1c(-c2nonc2N)nc2c(C#CC(C)(C)O)ncc(OC3CCNCC3)c21`, the inhibition in assay [1] turned out to be 41.1%; in [2], 0.94%; in [3], 2.25%; in assay [4], 6.98%; in assay [5], 45.3%; in assay [6], 4.43%. In addition, the inhibition in assay [7] was 10.3%; in assay [8], 1.1%; in assay [9] it was 4.05%; in assay [10], 1.51%; in assay [11], 17.1%; in [12], -2.24%. The inhibition in assay [13] was 0.48%; in assay [14], 7.34%; in assay [15], 6.9%; in assay [16], 7.32%; in assay [17] it was 11.4%; in [18], 0.02%. Also, the values for the inhibition in assay [19] and in assay [20] were 1.37% and 2.08%, respectively.

Regarding `CCNC(=O)O[C@H]1CN[C@H](C#Cc2cc3ncnc(Nc4ccc(OCc5cccc(F)c5)c(Cl)c4)c3s2)C1`, the inhibition in assay [1] was determined as 5.63%; in assay [2], 1.7%; in assay [3] it was 1.79%; in [4] it was 9.03%; in [5], 7.74%; in assay [6], 2%. The inhibition stood at 3.91% in assay [7]; 2.16% in [8]; 0.84% in assay [9]; 1.93% in assay [10]; 2.83% in [11]; 3.96% in assay [12]. Also, the inhibition is 3.52% in [13]; 4.68% in assay [14]; 3.52% in assay [15]; 0.25% in assay [16]; 6.91% in assay [17]; -0.91% in assay [18]. Besides, the inhibition in assay [19] is -2.79%; in assay [20], -1.96%.

Consider `Nc1nc(-c2ccc(F)cc2)c(-c2ccc3ncccc3n2)s1`, for which the inhibition in assay [1] is 42.9%; in assay [2], 2.59%; in assay [3] it was 2.66%; in [4], 10%; in assay [5], 14.3%; in assay [6] it was 8.56%. Also, the inhibition was 14.8% in assay [7]; 4.68% in assay [8]; 7.83% in [9]; 7.45% in assay [10]; 14% in assay [11]; -8.7% in [12]. In addition, the inhibition is 7.82% in assay [13]; 4.44% in assay [14]; 15.8% in assay [15]; -1.89% in [16]; 14.2% in assay [17]; 0.67% in assay [18]. Moreover, the inhibition in assay [19] is 3.74%; in assay [20] it was -1.32%.

Consider `CNC(=O)c1cccc(C#Cc2cncnc2Nc2ccc(OCc3cccc(F)c3)c(Cl)c2)c1`, for which the inhibition in [1] was 14.1%; in assay [2], -0.32%; in assay [3], -0.09%; in assay [4], -0.72%; in [5] it was 5.17%; in assay [6], 1.18%. In addition, the inhibition in assay [7] was found to be 11.6%; in assay [8], 2.44%; in assay [9] it was 12.6%; in [10] it was 0.02%; in assay [11], 20.7%; in assay [12] it was 0.58%. The inhibition in assay [13] was 0.88%; in assay [14], -2.5%; in assay [15], 1.03%; in [16] it was -0.84%; in assay [17], 5.22%; in [18], 0.46%. In addition, the figures for the inhibition in assay [19] and in assay [20] were 1.17% and -6.37%, respectively.

On to `CN1CCC(n2cnc(-c3ccc(F)cc3)c2-c2ccnc(N)n2)CC1`, for which the inhibition is 29.6% in assay [1]; 0.15% in assay [2]; 1.13% in [3]; -2.24% in [4]; 6.37% in assay [5]; 5.6% in assay [6]. Further, the inhibition in assay [7] was 18.7%; in [8] it was 1.63%; in assay [9], 13.3%; in assay [10], 4.75%; in assay [11], 27.5%; in [12] it was 5.16%. The inhibition in [13] is -2.05%; in [14], 2.9%; in [15], 15.1%; in assay [16] it was 1.96%; in assay [17], 10.6%; in assay [18], 1.38%. Besides, the inhibition in assay [19] turned out to be 0.46%; in [20], 2.67%.

Consider `Cc1ccc2c(-c3ccnc(Nc4ccccc4)n3)c(-c3ccc(F)cc3)nn2n1`, for which the inhibition in [1] worked out at 68.1%; in [2], 3.09%; in assay [3] it was 14.2%; in [4], 15.2%; in [5], 47.5%; in assay [6] it was 14.8%. The inhibition amounted to 46.6% in assay [7]; 1.27% in [8]; 0.44% in assay [9]; 14.7% in assay [10]; 50.7% in assay [11]; 0.11% in assay [12]. Besides, the inhibition in [13] was 3.58%; in assay [14] it was 2.77%; in [15] it was 5.97%; in [16], 15.3%; in assay [17], 63.2%; in assay [18], 1.58%. For the same compound, the inhibition is 9.73% in [19] and -2.66% in assay [20].
